Each structure is given as a SMILES string. About 79,000 compounds went through this panel and 15% of them were active in at least one assay; those are over-represented in the sample as a whole. A number with no mark means an inactive call. No stated cut-off is given here; in the data, active means growth inhibition above about 70%; inactive means the rest.

A short description of this assay: NCI Yeast Anticancer Drug Screen. Data for the mlh1 rad18 strain (AID 175). To be noted: S. cerevisiae mlh1 rad18 strain growth inhibition; at 50.0 µM; active compounds read high. In outline:
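Test agents were incubated with a yeast strain of defined genotype (DNA damage repair defect). Inhibition of growth was derived by comparison with vehicle-exposed cultures.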
Regarding `Cc1ccc(NC(=O)CC2C(=O)Nc3ccccc3S2=O)c(C)c1` (stereo not given), the growth inhibition was -5.55%.
Then `Nc1nc(-c2ccc3c(ccc4ccccc43)c2)cs1`, with 28.2%; and `COC(=O)C(=O)CC(=O)CCn1ncc(Cl)c(Cl)c1=O`, with -17.7%.
Then `O=C(CCN1CCCCC1)c1cc2cc([N+](=O)[O-])ccc2oc1=O`, with 32.6%; and `CCOC(=O)C1CN(CCc2ccccc2)CCC1=O` (stereo not given), with 31.8%.
To `NC(CCS(N)(=O)=O)C(=O)O` (stereo not given) belongs -10.9%.
For the compound `Cc1cc(C(N)=O)no1`, the growth inhibition is -1.05%.
Then `BrC1CC2CCCCC2CC1Br` (stereo not given), with 9.65%; and `C1CCSCCCCSCCCCSCCCCSC1`, with 35.8%.
Then `O=c1[nH]c2cc(Cl)c([N+](=O)[O-])cc2c2ccccc12`, with -0.25%; and `CC(C)(C)C(=O)O[C@H]1C=C[C@@H](O)[C@@H]2[C@H]1[C@@H]1C=C[C@H]2C1`, with 53.5%.
Then `Cc1cc(N=Nc2cc(Br)cc(Br)c2)cc(C)c1N`, with 7.65%; and `CN1CCC(CC(O)(c2ccccc2)C2CCCCC2)C1` (stereo not given), with -20.9%.
As to `CCc1ccccc1NC(C)=O`, the growth inhibition was -12.7%.
Then `CC(C)(C)C(=O)Oc1ccc[nH]c1=O`, with -2.1%; and `CC1=CC(=O)OC(=O)/C1=C/c1ccc(N(C)C)cc1`, with -9.4%; and `Cc1sc2c(c1C)C(=O)c1cccn1-2`, with -1%.
To `CC1=NN(c2nc(N)nc(CCl)n2)CC1` belongs -29.2%; to `O=C(CNS(=O)(=O)c1ccccc1)c1ccc(Cl)cc1Cl`, 53.8%; to `O=C(NCc1cccnc1)Nc1cccc2c(NC(=O)NCc3cccnc3)cccc12`, 13.9%.
For `Nc1c(I)cc(C(=O)O)c(O)c1I`, the growth inhibition is -9.15%.
To `CC(C)=CCC\C(C)=C/C=C/C(C)=C\C=C\C(C)=C/C=C/C=C(C)\C=C\C=C(C)/C=C/C=C(/C)CCC=C(C)C` belongs 20.2%; to `S=c1cc(S)sc2c1c(=S)sc1nc3ccccn3c(=S)c12`, 45%.
Then `NS(=O)(=O)c1cc2c(cc1Cl)NC(C(=O)NNC(=O)c1ccncc1)=NS2(=O)=O`, with -20.4%; and `CC1CCN(C(=O)Nc2ccccc2)CC1`, with -10.7%.
To `CCOc1nc(N)nc(C)c1N=Nc1ccccc1OC` belongs 13.5%.
Regarding `COc1cc(/C=N/NC(=O)Cc2cccc3ccccc23)ccc1O`, the growth inhibition is 8.8%.
To `CCOC(=O)NC(=Cc1ccccn1)c1ccc(Cl)cc1` (mixture of isomers) belongs 28.6%; to `COC(=O)[C@]1(C)CCC[C@]2(C)C3=C[C@@H](O)[C@@]4(C(C)C)O[C@H]4[C@]3(O)CC[C@@H]12`, -26.6%.
For the compound `CC(=O)CC(=O)Nc1ccc(NC(=O)CC(C)=O)cc1`, the growth inhibition is -15.9%.
To `CC(=NNC(=S)Nc1ccccc1)c1cccc(C(C)=NNC(=S)Nc2ccccc2)n1` belongs 6.4%; to `COc1ccccc1NC(=S)NCCO`, 13.6%.
To `CCOC(=O)c1c[nH]c2cc(Cl)ccc2c1=O` belongs -12.9%.
As to `O=c1[nH]cc(S)c(=O)[nH]1`, the growth inhibition is -0.35%.
Consider `CN(C)CCn1cnc2sc3ccccc3c21`, for which the growth inhibition is -23.8%.
Then `Nc1c(OCc2ccccc2)cccc1C(=O)O`, with -12.2%; and `CC(=O)C1C(=O)C(=O)N(CCN2C(=O)C(=O)C(C(C)=O)C2=O)C1=O` (stereo not given), with 0.75%.
`CC(=Nc1ccccc1)Nc1ccccc1`: the growth inhibition is 48.1%.
To `O=[N+]([O-])c1ccc(Br)cc1` belongs 19.2%.
To `CS(=O)(=O)OC1C(O)C(O)OC(CO)C1O` (stereo not given) belongs 7.7%.

Source of the values: PubChem BioAssay (NCI).
